# Compound activity: PubChem BioAssay, National Center for Advancing Translational Sciences (NCATS)
# Hits are enriched below; roughly 4.7% of the tested compounds scored in any of these assays.
# DRD3 agonist = activates the human D3 dopamine receptor | P35462 | D3R DiscoveRx beta-arrestin cells, luminescence, 90 min | max activation, % | hit rate 0.58% among 410,000; in the data active means max activation above about 30%; further: 0% is about no effect
# Target sequence (P35462 whole entry, looked up): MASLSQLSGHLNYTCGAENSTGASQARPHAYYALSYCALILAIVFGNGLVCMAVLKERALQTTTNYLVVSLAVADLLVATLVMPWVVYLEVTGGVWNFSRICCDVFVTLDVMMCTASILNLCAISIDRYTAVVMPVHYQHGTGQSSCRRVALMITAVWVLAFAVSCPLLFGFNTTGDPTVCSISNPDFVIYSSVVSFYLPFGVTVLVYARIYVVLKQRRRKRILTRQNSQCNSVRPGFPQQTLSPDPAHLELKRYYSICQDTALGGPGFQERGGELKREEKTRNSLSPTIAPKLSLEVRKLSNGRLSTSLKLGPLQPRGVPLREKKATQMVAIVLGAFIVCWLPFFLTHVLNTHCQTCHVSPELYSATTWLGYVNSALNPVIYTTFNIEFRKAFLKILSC
#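 Cells at 1500/well, incubated overnight, then treated with pinned compounds (dopamine as control) for 90 min at 37 degrees C. DiscoveRx reagent added for 30 - 60 minutes at room temperature; luminescence read.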
# HepG2 tox = kills HepG2 cells in TGF-b inhibitor counter-screen. HepG2 CAGA-GFP viability, ATP luminescence, 18 h. Potency, µM (highest dose often 46.1 µM), without a hit: at the top dose activity change, negative = cytotoxicity, actives largely listed as cytotoxic. hit rate 0.76% among 410,000. AID 588856; further: potency means the concentration at half of the fitted maximal effect
#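 HepG2 CAGA-GFP cells (1000/well, DMEM with 1% FBS) received compound, then TGF-beta at 500 pg/mL final, and were incubated 18 hours at 37 degrees C. Viability was read by CellTiter-Glo luminescence. Media-only wells were set as complete cell-killing and DMSO as no toxicity.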
# TGFb inhibitor = inhibitors of TGF-b signaling | hit rate 1.2% among 410,000 | HepG2 CAGA-GFP TGF-b/SMAD3 reporter, GFP fluorescence, 18 h; TGF-beta stimulated, 500 pg/mL final | Potency, µM (top dose mostly 46.1 µM), without a hit: at the highest dose activity, negative = inhibition, actives largely listed as inhibitors; further: potency means the concentration at half of the fitted maximal effect; on the % scale 0 is the no-effect control and ±100 the full control effect; nearly all actives have a fitted effect of over 65% in size
#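 Inhibition of TGF-beta-driven CAGA-GFP reporter expression in HEPG2 cells is measured by cellular GFP fluorescence after 18 h stimulation with 500 pg/mL recombinant TGF-beta in 1% FBS medium at 37 degrees C.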
# D3 antag = blocks the human D3 dopamine receptor; P35462; D3R cells, DiscoveRx beta-arrestin luminescence, antagonist mode; stronger effect = lower value; max response, negative = inhibition, %; hit rate 2.5% among 360,000; AID 652054; in the data active means max response below about -50%; inconclusive means no clear call, values can overlap the other calls; further: on the % scale 0 is the no-effect control and ±100 the full control effect
#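 Cells plated overnight at 1500 cells/well, then exposed to library compounds with dopamine controls for 90 minutes at 37 degrees C. DiscoveRx reagent added for 30–60 minutes at room temperature; luminescence read, quantitative HTS format.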
# ATXN2 expr inh = inhibitors of ATXN2 expression | HEK-293 ATXN2-luciferase reporter, luminescence, 24 h | Potency, µM (highest dose often 57 µM), for the others: top-dose activity change, negative = inhibition, hits mostly inhibitors | hit rate 0.72% among 360,000; further: potency means the concentration at half of the fitted maximal effect; on the % scale 0 is the no-effect control and ±100 the full control effect; nearly all actives have a fitted effect of over 55% in size
#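 qHTS (up to 57 uM final) was run with 24 h compound exposure of reporter cells at 37 °C. Each well was multiplexed: SteadyGlo luminescence measured ATXN2-luciferase expression after a fluorogenic Gly-Phe-AFC viability readout (25 uM final).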
# ATXN viability = reduces viability in counter-screen for ATXN expression inhibitors. S2 cells (HEK-293 line with an ATXN2-luciferase reporter) viability, CellTiter-Fluor protease fluorescence, 24 h. AID 651635. Potency, µM (highest dose often 56.7 µM), actives largely listed as cytotoxic. hit rate 0.49% among 400,000; further: potency means the concentration at half of the fitted maximal effect; nearly all actives have a fitted effect of over 40% in size
# * hit, by the source's call; i = inactive; ? = inconclusive; . = not tested or not shown; [ ] = dose if it differs, or a comment. Unless noted, the call rests on the fitted dose curve; in most records, active means well fitted curve in the direction sought with a large enough effect; inconclusive means small, poorly fitted or top-dose-only effect, or another doubt; inactive means no such curve, though single readings can be large; an effect the other way counts as inactive or inconclusive.
SMILES,DRD3 agonist,HepG2 tox,TGFb inhibitor,D3 antag,ATXN2 expr inh,ATXN viability
Nc1c(N=Nc2ccc([N+](=O)[O-])cc2)c(S(=O)(=O)O)cc2cc(S(=O)(=O)O)c(/C=C/c3ccccc3)c(O)c12,.,-19%,-3%,.,.,.
COc1ccc(C(=O)/C=C2/C(=O)Nc3ccccc32)c(OC)c1,-23,10µM*,13µM*,-27,-13%,i
O=C(CC1(O)C(=O)N(CCc2ccccc2)c2ccc(Br)cc21)c1ccccc1 (centres undefined),5,-105%,?,.,-18%,i
CCOc1ccccc1CN1CCCC(C(=O)c2ccc(OC)c(OC)c2)C1 (centres undefined),-15,-18%,5%,-51*,?,?
Cc1ccc2[nH]c(=O)c(CN(CCCO)S(=O)(=O)c3cccc4nsnc34)cc2c1,9,-13%,0%,-145*,-2%,i
Cc1oc(-c2ccccc2NC(=O)C2CCCO2)nc1CNC(=O)c1[nH]c2c(C)ccc(C)c2c1C (centres undefined),.,.,.,.,.,i
CSc1nc(Nc2ccc(C)cc2C)cc(-c2ccccc2)n1,33*,-47%,-12%,.,0%,?
Cc1ccc(-c2nn(-c3ccccc3)cc2CNCc2ccccc2)cc1,-13,-104%,?,-24,-13%[11.3 µM],?
OCCC1CN(Cc2ccc(Oc3ncccn3)cc2)CCN1Cc1ccc(F)c(F)c1 (centres undefined),-18,-5%,-8%,-72*,5%,?
CC(C)(CN1CCN(C(c2ccccc2)c2ccccc2)CC1)NS(=O)(=O)c1ccccc1,-36,-8%,?,-53*,-21%,i
CCCCCOC(=O)CSc1nc2sc3c(c2c(=O)n1-c1ccccc1)CC(C)(CC)OC3 (centres undefined),3,3%,-17%,.,18%,i
O=C(NCCCN1CCCC1)c1ccc2c(c1)N(Cc1cccc(Cl)c1)C(=O)c1ccccc1S2=O (centres undefined),-14,-38%,14%,-25,-18%,i
CCOC(=O)c1c(-c2ccccc2)oc2ccc(OCC(O)CNCCN(C)C)cc12 (centres undefined),-8,14µM*,?,?,-36%,.
COc1ccc(NC(=O)COc2ccccc2C(=O)Nc2ccccc2)cc1,.,-10%,17%,.,.,.
COc1ccc(NC(=O)C23CC4CC(C2)CC(c2ccccc2)(C4)C3)c(OC)c1,32*,-20%,-1%,5,3%,i
CCCCCCn1c2c(c(=N)c3c1CCC3)CCC2,-6,-8%,?,-19,8.9µM*,i
COC(=O)c1ccc(N)c(N=CC2=C(O)CC(C)(C)CC2=O)c1,-8,1%,0%,-51*,62%,i
O=C(Cn1c(=O)n(Cc2ccccc2)c(=O)c2oc3ccccc3c21)Nc1ccc(Cl)cc1,0,-18%,-23%,.,4%,?
COc1cc(N(C)C)ccc1/C=C/c1ccnc2ccccc12,.,-39%,152%,.,.,.
O=C(CCn1cncn1)NCC1Cc2cc(-c3ccsc3)cc(Cl)c2O1 (centres undefined),.,.,.,.,.,i
CCOc1cc(Br)c(Br)c(C=Nc2ccc(NC(C)=O)cc2)c1O,3,-1%,1%,-100*,2%,?
CCN(CC)CCNC(=O)c1[nH]c2ccc(OCc3ccccc3)cc2c1C,-9,-40%,?,-86*,?,?
Cc1[nH]c2ccccc2c1C(C#N)(C#N)C1C(=O)c2ccccc2C1=O,-20,-21%,4%,-89*,-20%,i
CC(C)(C)c1ccc(S(=O)(=O)N(CCCN2CCOCC2)Cc2cccs2)cc1,-32,0%,-4%,-67*,-25%,i
O=C(O)c1ccc(NCc2cccnc2)cc1,-3,4µM*,1%,-11,8%,i
SMILES,DRD3 agonist,HepG2 tox,TGFb inhibitor,D3 antag,ATXN2 expr inh,ATXN viability
CSC1=C(C#N)C(c2ccccc2Cl)C2=C(N1)c1ccccc1C2=O (centres undefined),2,5%,18%,-7,-18%,?
Clc1cccc(CSc2ccc(-c3cccs3)nn2)c1,-16,-3%,-4%,.,.,.
COc1ccc(S(=O)(=O)NCc2cccnc2)cc1,-7,25%,0%,-21,-42%,i
CCOC(=O)c1c(C)oc2ccc(O)c(CN(C)C)c12,-1,14%,28%,-23,-8%,i
O=C(CCCC(=O)c1ccc(O)cc1)c1ccc(O)cc1,2,-1%,1%,-6,91%,i
CCC(COC)NC(=O)c1cnn(-c2ncc3c(n2)-c2ccccc2CCC3)c1C (centres undefined),.,.,.,.,.,i
Cc1cc(=O)oc2c(N)nccc12,-3,-112%,?,-1,?,35µM*
Cc1cc[n+](CC(=O)c2ccc(F)cc2)c2ccccc12,.,-5%,21%,.,.,.
CCN1/C(=C\C(=S)Nc2ccccc2)Sc2ccccc21,2,-33%,11µM*,-14,-31%,?
CCN(CC)CCSc1nnc2c3cc(C)ccc3n(Cc3ccccc3)c2n1,-19,-30%,?,-29,?,16µM*
CN(C)c1ccc(/C=C/c2ccnc3ccccc23)cc1,.,-34%,0%,.,.,.
Cc1ncc2c(c1CNC(=O)/C=C/c1cccs1)CCN(C(=O)c1ccc3c(c1)OCCO3)C2,.,.,.,.,.,i
CCCCN=C(Nc1ccc(Cl)cc1)c1cccnc1,-9,-12%,0%,-64*,.,.
CN(C)CCCOC(=O)c1ccccc1Cl,-4,7%,1%,?,-2%,i
CCOc1ccccc1C(=O)Nc1ccc(S(=O)(=O)Nc2ncccn2)cc1,6,2%,-2%,.,.,.
CCOC(=O)N1CCC(N2CCN(S(=O)(=O)c3ccc(C)cc3)CC2)CC1,-3,-3%,-10%,-26,-7%,i
CCCCOc1ccc(-c2cc(C(=O)NNC(=S)NCC)c3ccccc3n2)cc1,-10,8.9µM*,?,-18,?,?
CC(=O)Nc1cc(C(=O)N2CCN(C(=O)c3ccco3)CC2)cc2ncn(CCc3ccccn3)c12,.,.,.,.,.,i
